# Results from the supplement of paper PMC10338343.
# ± gives the standard deviation.
# System: MILI (PIWIL2) piRISC loaded with L1MC piRNA (26 nt)
# Assay: pre-steady-state target cleavage rate (min^-1); guide: L1MC piRNA 5'p-UAACUAAAUACUAUGCAAGCUGUAGG; MIWI and MILI are mouse PIWI proteins and EfPiwi is from a freshwater sponge; tags in brackets are library labels; higher = faster piRNA-guided slicing of the target
# Details: auxiliary factor: 500 nM mouse GTSF1
# Method in brief: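 The method was Cleave-'n-Seq, in which uncleaved targets from a transcribed, DNA-blocked target RNA library were sequenced after exposure to active affinity-purified piRISC carrying one synthetic guide, with or without GTSF1 partner protein. Reactions contained 0.1 nM library, 1 nM piRISC and, where present, 500 nM GTSF1 in HEPES–potassium acetate buffer at 33 °C for 0–8 or 0–960 min. Reads were normalised to depth and to weakly complementary targets, three trials were pooled, and k3 was capped at 0.0001 min^-1. The pre-steady-state cleavage rate came from a burst-and-steady-state fit.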
row,Sequence,pre-steady-state target cleavage rate
1,UCCUGGAUGAGCUAGCAUAGUAUUUUGUUA,0.159 ± 0.036
2,UCCUGCUACAGGUUGCAUAGUAUUUAGAAA,0.0337 ± 0.011
3,UCCUGCUACAGCAUGCAUAGAAUUUAGUUA,0.0922 ± 0.021
4,UCCUGGAACACGUUGCAUAGUAUUUAGUAA,0.254 ± 0.036
5,UCCUGCUACAUGCUUGCAUAGUAUUUAGUUA,0.0998 ± 0.021
6,UCCUGGAUGACCUAGCAUAGUAUUUAGUUA,0.0953 ± 0.022
7,UCCUGGUAGAGCUUGCAUAGUAUUUAGAAA,0.128 ± 0.028
8,UCCUGGAACAGCUUGCAUAGUAUUUACAUA,0.0382 ± 0.014
9,UCCUGGAUCAGCUUGCAUAGUUUUUAGAUA,0.0159 ± 0.0066
10,UCCUGGAACAGCUUGCAUAGUAAAAAGUUA,0.0663 ± 0.018
11,UCCUGGAUGAGCUUGCAUAGUAUUAAGAUA,0.00532 ± 0.0045
12,UCCUGGAUCAGCUUGCAUAGUAUAUAGAUA,0.0407 ± 0.013
13,UCCUGCAACAGCUUGCAUAGUAUUUUCAAA,0.104 ± 0.027
14,UCCUGCUACAGCUUGCAUAGUAUUAUGUUA,0.231 ± 0.047
15,UCCUGGUACAGCUUGCAUAGUAAAUAGUUA,0.238 ± 0.038
16,UCCUGCUACAGCUUGCAGUAGUAUUUAGUUA,0.00973 ± 0.0053
17,UCCUGCAACAGCUUGCAUAGAAUUUAGUUA,0.0925 ± 0.023
18,UCCUGGAACAGCUUGCAUAGUAAUUAGUAA,0.108 ± 0.015
19,UCCUGGUACUCCUUGCAUAGUAUUUAGAAA,0.0265 ± 0.01
20,UCCUCCUACAGCUUGCAUAGUAUUAAGAAA,0.159 ± 0.036

row,Sequence,pre-steady-state target cleavage rate
1,UCCUGCUACAGCUUGCAUACUAUUUACUUA,0.0359 ± 0.011
2,UCCUGGUACUGCUUGCAUAGUAUUUUCAAA,0.0112 ± 0.0064
3,UCCUCCUACAGCUAGCAUAGUAUUUACUUA,0.15 ± 0.022
4,UCCUCCUACACCUUGCAUAGUUUUUAGUUA,0.0414 ± 0.012
5,UCCUGGAACAGCUUGCAUAGAAUUUAGUAA,0.0627 ± 0.014
6,UCCUGGAUGUCCUUGCAUAGUAUUUAGUCA,0.0898 ± 0.017
7,UCCUGGAACAGCUUGCAAUAGUAUUUAGUUA,0.0492 ± 0.013
8,UCCUGGAACAGCUUGCUAUAGUAUUUAGUUA,0.028 ± 0.0077
9,UCCUCCUACACCUUGCAUACUAUUUAGUUA,0.0962 ± 0.025
10,UCCUGGAACAGGAUGCAUAGUAUUUACAAA,0.0486 ± 0.017
11,UCCUGGUUCAGCUUGCAUAGUAUUUAGAAA,0.114 ± 0.022
12,UCCUGGAACAGCUUGCAUACUAUUAAGUUA,0.0333 ± 0.012
13,UCCUGGUACAGGUUGCAUAGUAUUUAGAUA,0.195 ± 0.054
14,UCCUCCAACAGCUUGCAUAGUAUUUUCAAA,0.0817 ± 0.015
15,UCCUGGAUGAGCUUGCAUAGUAUAAAGUUA,0.255 ± 0.047
16,UCCUCCUACAGCUUGGAUAGUAUUUAGAAA,0.0815 ± 0.017
17,UCCUGCUACAGCUUGCACUAGUAUUUAGUUA,0.0609 ± 0.015
18,UCCUGGAACAGGAUGCAUAGUAUUUAGAAA,0.0732 ± 0.017
19,UCCUCCUACAGCUUGCUUAGUAUUUAGAAA,0.091 ± 0.018
